Compound activity as filed in PubChem BioAssay.
LmPK inhibitor: LmPK (Leishmania mexicana) enzyme inhibition | Q27686 | purified LmPK, Kinase-Glo ATP luminescence, 1 h | Potency, µM (series often up to 57.5 µM), inactives show top-dose activity change, negative = inhibition, usual class: inhibitors | 290,000 compounds, 0.37% hits | AID 1721; note: potency is the fitted concentration of half-maximal effect; % is set by controls: 0 for no effect and ±100 for the full control effect
Target sequence (Q27686 whole entry, looked up): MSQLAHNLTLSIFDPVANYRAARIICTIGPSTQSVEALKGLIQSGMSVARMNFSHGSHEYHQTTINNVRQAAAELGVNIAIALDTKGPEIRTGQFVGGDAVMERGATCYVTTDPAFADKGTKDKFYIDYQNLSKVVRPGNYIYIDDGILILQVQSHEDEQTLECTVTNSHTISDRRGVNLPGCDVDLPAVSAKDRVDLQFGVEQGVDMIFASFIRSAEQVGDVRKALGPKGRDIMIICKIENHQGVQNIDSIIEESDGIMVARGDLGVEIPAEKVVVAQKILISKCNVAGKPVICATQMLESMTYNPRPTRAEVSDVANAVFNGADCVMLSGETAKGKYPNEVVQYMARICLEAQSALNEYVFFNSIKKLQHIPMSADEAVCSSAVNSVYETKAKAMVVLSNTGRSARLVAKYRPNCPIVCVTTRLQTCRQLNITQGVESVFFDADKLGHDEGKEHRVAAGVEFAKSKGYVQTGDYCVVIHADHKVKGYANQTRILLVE
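Screened at intermediate enzyme activity to detect both inhibitors and activators: LmPK at 0.1 nM, with a 0.5 nM enzyme column as activation reference. PEP 0.5 mM, ADP 0.1 mM; ATP detected by luminescence after 1 h.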
Shiga toxin inh: inhibitors of Shiga toxin in Vero cells; Vero cells, Shiga toxin protein synthesis inhibition reporter; inhibition, % at 38.7 µM; 290,000 compounds, 9.2% hits; AID 2315; in the data active = inhibition mostly above about 28%, no sharp cut-off; inactive = mostly below about 43%; note: 0% is about no effect
Cycloheximide cs: counter-screen hit for Shiga toxin inhibitors, cycloheximide; max response, %; cell reporter, cycloheximide protein synthesis inhibition counterscreen; 300,000 compounds, 12% hits; in the data active = max response mostly above about 13%, no sharp cut-off; inactive = mostly below about 14%; note: read at 38.3 µM for the half of the compounds with a filed dose; 0% is about no effect
TbPYK inhibitor: T. brucei pyruvate kinase inhibition | Q57TT1 | TbPYK enzyme, Kinase-Glo Plus ATP luminescence, 45 min | Potency, µM (highest dose often 76.8 µM), inactives show at the highest dose activity, negative = inhibition, most hits filed as inhibitors | 410,000 compounds, 0.12% hits | AID 624173; note: potency is the fitted concentration of half-maximal effect; % is set by controls: 0 for no effect and ±100 for the full control effect; nearly all actives have a fitted effect of over 50% in size
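T. brucei PYK with substrate was exposed to pin-transferred compounds across a concentration series, then started with 130 uM ADP (final). After 45 min at room temperature, Kinase-Glo Plus luminescence was read, normalized and curve-fitted.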
Sm TGR inh: inhibitors of Schistosoma mansoni thioredoxin glutathione reductase | Q962Y6 | purified TGR, DTNB reduction, TNB absorbance 405 nm | Potency, µM (top dose mostly 114 µM), inactives show top-dose activity change, negative = inhibition, most hits filed as inhibitors | 360,000 compounds, 3% hits | AID 485364; note: potency is the fitted concentration of half-maximal effect; % is set by controls: 0 for no effect and ±100 for the full control effect; nearly all actives have a fitted effect of over 60% in size
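TGR 20 nM + NADPH 100 uM (dispensed conc.), cpd preinc 15 min RT; start with NADPH (500 uM addition) then DTNB (15 mM addition). Kinetic TNB absorbance, 405 nm filter. Four-parameter Hill fit across titration.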
Giardia FBPA inh: Giardia lamblia aldolase inhibition; A8B2U2; purified Giardia FBPA; Potency, µM (series often up to 59.6 µM), for the others: at the highest dose activity, negative = inhibition, hits mostly inhibitors; 290,000 compounds, 0.71% hits; AID 2451; note: potency is the fitted concentration of half-maximal effect; % is set by controls: 0 for no effect and ±100 for the full control effect; nearly all actives have a fitted effect of over 55% in size
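Giardia FBPA (40 nM reagent) was preincubated 10 min at RT with compound (up to 57.5 uM final), then substrate plus GAPDH/TPI/NAD/arsenate coupling system with diaphorase/resazurin was added; resorufin fluorescence (525/598 nm) was read after 20 min.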
The depositor's hits bear a star; ? = inconclusive; · = no result given; + = active, no number; [ ] = another dose, or the depositor's remark. This excerpt belongs to a sample that is enriched for hits. Unless noted, calls come from the whole dose curve; as a rule, active = well fitted curve in the direction sought with a large enough effect; inconclusive = small, poorly fitted or top-dose-only effect, or another doubt; inactive = no such curve, though single readings can be large; an effect the other way counts as inactive or inconclusive.

SMILES	LmPK inhibitor	Shiga toxin inh	Cycloheximide cs	TbPYK inhibitor	Sm TGR inh	Giardia FBPA inh
Cc1ccc(C(=O)CSc2nsc(C)c2C#N)cc1	2%	+	30*	-20%	1%	0%
CSc1nc2ccc3nc(NC(=O)c4cccs4)sc3c2s1	5%	51*	43*	-3%	-30%	6%
CCOc1ccc(-c2nnc(-c3ccccc3)n2-c2ccccc2)cc1	3%	65	42*	10%	-6%	1%
CN[C@@H]1[C@H](O[C@H]2[C@@H](O[C@@H]3[C@@H](O)[C@@H](O)[C@@H](N=C(N)N)[C@@H](O)[C@@H]3N=C(N)N)O[C@@H](C)[C@]2(O)CO)O[C@H](CO)[C@@H](O)[C@@H]1O	·	·	·	·	·	4%[21.7 µM]
COc1ccc(Cc2nc3ccc(C(=O)NCCCSC)cc3o2)cc1OC	0%	39*	45*	-2%	-20%	8%
CC(C)(CC(=O)O)CC(=O)N1CCN(c2nc3ccc(Cl)cc3s2)CC1	1%	-5	-1	3%	-8%	2%
CCCOc1ccc(NC(=O)c2cc3cc(C)ccc3[nH]2)cc1	-1%	-6	0	-1%	5%	-1%
COc1ccccc1/C=C/C(=O)N1CCCC1	-5%	36	33*	-7%	7%	1%
CCN=c1scc(-c2ccco2)n1/N=C/c1ccc(O)cc1	3%	69*	39*	-2%	0%	-23%
CC(C)c1ccc(NC(=O)Cc2cn(C)c3ccccc23)cc1	1%	21	14*	-8%	0%	2%
CC1Cc2ccccc2N1C(=O)c1nn(C)cc1Br (configuration not stated)	1%	-2	9.3*	-7%	-12%	-2%
O=C(CC1C(=O)NCCN1C(=O)Nc1ccc(F)cc1)Nc1ccc(F)cc1 (configuration not stated)	1%	9	-1	-6%	-1%	-9%
CCCCCCn1c(-c2cccs2)n[nH]c1=S	-29%	-5	-4	2.8µM*	7%	0%
COc1ccc(C(=O)CSC(=S)N2CCCCC2)cc1	·	·	·	-8%	·	·
CCc1ccccc1NC(=O)c1cc(C2CC2)on1	-6%	47	11*	-5%	4%	0%
Cc1ccsc1/C=C/c1ccc2cccc(O)c2n1	?	72*	66*	6%	0%	-12%
COc1cccc(C(=O)N2CCCCC2CCN2CCCCC2)c1 (configuration not stated)	·	·	·	1%	-1%	·
NC(=O)c1ccsc1NC(=O)c1cccs1	·	·	·	51%	·	·
Cc1cc(/C=C2/SC(=O)N(CC(=O)N3CCOCC3)C2=O)c(C)n1-c1ccccc1F	0%	47*	22*	4%	-8%	-26%
CO[C@@]12[C@H](COC(N)=O)C3=C(C(=O)C(C)=C(N)C3=O)N1C[C@@H]1N[C@@H]12	·	·	·	0%	-8%	·
CC12CCC(=O)N1C(C(=O)Nc1nc3c(F)cc(F)cc3s1)CS2 (configuration not stated)	0%	22	21*	2%	-6%	·
COc1cc(-c2cc3n(C)c(C)c(CCC(=O)NC4CCC(C)CC4)c(=O)n3n2)cc(OC)c1OC (configuration not stated)	·	·	·	4%	2%	·
O=C(Nc1ccc(Cl)cn1)c1cccc(S(=O)(=O)N2CCCC2)c1	7%	41*	14*	-5%	11%	1%
COc1ccc2ccccc2c1CN1CCN(C(=O)c2ccccc2)CC1	6%	-14	-1	-19%	28µM*	-15%
CCN(CC)C(=O)C(=O)c1cn(CC(=O)N2CCc3ccccc3C2)c2ccccc12	2%	6	6	-2%	45µM*	1%
SMILES	LmPK inhibitor	Shiga toxin inh	Cycloheximide cs	TbPYK inhibitor	Sm TGR inh	Giardia FBPA inh
CN(C)c1ccc(NC(=O)Cn2c(SCc3ccc(F)cc3)nc3cccnc32)cc1	·	·	·	2%	-1%	·
O=C(Nc1ccc2nc(SCC(=O)N3CCc4ccccc43)sc2c1)c1ccccc1	·	·	·	6%	-4%	·
Oc1ccc(-c2nc(-c3ccc(O)c(O)c3)cs2)cc1	-21%	94*	23	-2%	?	?
Cc1cc(C(=O)N/N=C2\CC(=O)CC(C)(C)C2)c(C)n1-c1ccccc1	5%	89*	87*	2%	-8%	-24%
CC(C)(C)c1nc2sc3c(c2c(=O)o1)CCCC3	-15%	-6	-5	4%	2%	4%
CC(C)c1ccc(NC(=O)c2n[nH]c(=O)c3ccccc23)cc1	7%	44*	45*	-5%	8%	3%
O=C(COC(=O)c1ccccc1O)Nc1ccc(OC(F)F)cc1	-9%	56*	22*	8%	?	2%
COc1ccc(C2=NN(C(C)=O)C(c3cccs3)C2)cc1OC (configuration not stated)	-5%	35*	22*	0%	10%	3%
CCN(CC)c1ccc2c(Cl)cc(=O)oc2c1	0%	-8	-2	2%	0%	6%
CCCC(=O)NC1CC(=O)N(c2ccc3c(c2)OCCO3)C1 (configuration not stated)	·	·	·	-1%	8%	·
O=C(NC1CCCCC1)C(c1cc2c(cc1[N+](=O)[O-])OCO2)N1CCCCC1 (configuration not stated)	1%	54*	16	·	-9%	-22%
CCOc1ccc(N/C=C/C(=O)c2ccc3ccccc3c2)c([N+](=O)[O-])c1	-6%	34	15	-5%	-28%	10%
CSc1ccccc1OCc1cc(C(=O)N2CCN3CCCC3C2)no1 (configuration not stated)	-1%	27	15*	-13%	-8%	-1%
COC(=O)N[C@@H](c1ccc(Br)cc1)C(C(=O)OC)C(=O)OC	·	·	·	·	·	2%
Cc1cccc(C(=O)Nc2sc3c(c2C(=O)O)CCC3)c1	-25%	103*	42*	-6%	-27%	?
CCN=c1sc(C(=O)NCCc2ccccc2)cc(=O)n1CC	3%	97*	47*	-12%	20µM*	2%
CN1CCN(S(=O)(=O)c2cccs2)CC1	6%	-5	-3	-5%	2%	-2%
COc1ccc2cc(OC)c(C(=O)N3CCOCC3)cc2c1	-8%	-29	-2	0%	3%[57.1 µM]	-6%
Cc1ccc(-n2cnc3c(=O)[nH]cnc32)cc1[N+](=O)[O-]	·	·	·	-4%	·	·
Cc1ccc(-c2nc3ncccn3c2NC2CCCC2)o1	-2%	-2	-3	-8%	-33%	0%
